Data: PubChem BioAssay (NCATS)
Results filed as inconclusive are left out. Active and inactive are the calls of the source. The call rests on the fitted dose curve; in most records, active means well fitted inhibition curve with a large enough effect; inconclusive means small, poorly fitted or top-dose-only effect; inactive means flat fitted curve, though single readings scatter. Peptide text beside a SMILES is read from it.

Tested on: CP238
Assay: qHTS profiling for inhibitors of Plasmodium falciparum proliferation (AID 504749); further: nearly all actives have a fitted effect of over 60% in size
Settings: P. falciparum in erythrocytes, SYBR Green DNA, 72 h; series mostly up to 12.8 µM
Summary of the method: (§1)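 SYBR Green fluorescence (ex 485 nm, em 535 nm) reports parasite DNA after 72 h compound exposure of infected red cells at 0.3% parasitemia, 2.5% hematocrit; signal normalized to 0.29 uM artemisinin and vehicle wells.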
Potency means the concentration at half of the fitted maximal effect.

Potency, inactive:
CN(C)CCCOC1C(C(O)CO)OC2OC(C)(C)O[C@@H]21 (some centres not stated)
CCC(C)C(=O)OC1CCC=C2C=CC(C)C(CCC3CC(O)CC(=O)O3)[C@@H]21 (some centres not stated)
CC(=O)OC1CCC2C3CCc4cc(O)ccc4C3CCC12C (configuration not stated)
CC[C@@]12CCCN3CCc4c(n(c5ccccc45)[C@](O)(C(=O)OC)C1)C32 (some centres not stated)
CN1CC(=O)N=C1N
OCC1OC([S-])[C@H](O)C(O)C1O.[Au+] (some centres not stated)
CC(C)C1CCC(C(=O)NC(Cc2ccccc2)C(=O)O)CC1 (configuration not stated)
CCC(CCC(C)C1CCC2C3CC=C4CC(O)CC[C@@]4(C)C3CC[C@@]12C)C(C)C (some centres not stated)
C[C@]12CCC(=O)C=C1CCC1C2C(=O)C[C@]2(C)C1CC[C@]2(O)C(=O)CO (some centres not stated)
OCC1O[C@H](OC2C(CO)O[C@@](O)(CO)C2O)C(O)C(O)C1O (some centres not stated)
CC1(C)OC2CO[C@]3(COS(N)(=O)=O)OC(C)(C)OC3C2O1 (some centres not stated)
CC1(C)OC2CC(=O)OC[C@@]23C1CC(=O)[C@]1(C)C3CC[C@@]2(C)C(c3ccoc3)OC(=O)C3O[C@@]321 (some centres not stated)
CCOC(=O)C1=CC(OC(CC)CC)C(NC(C)=O)C(N)C1 (configuration not stated)
COC(=O)C(Cc1ccccc1)NC(=O)C(N)CC(=O)O (stereo not drawn) (H-Asp-Phe-OMe; configuration not given here)
C[C@]12C=CC(=O)C=C1CCC1C2C(O)C[C@]2(C)C1CC[C@]2(O)C(=O)CO (some centres not stated)
CC1(C)S[C@H]2C(NC(=O)[C@@H](N)c3ccc(O)cc3)C(=O)N2[C@@H]1C(=O)O (some centres not stated)
CC(C)=CCC[C@](C)(O)C1CC=C(C)CC1 (some centres not stated)
C[C@]1(c2ccccc2)OC(C(=O)O)=CC1=O
CC(=O)N[C@H](CC(C)C)C(=O)O
COc1ccc2cc(C(C)CO)ccc2c1 (configuration not stated)
CC1CCC(C(C)C)C(=O)C1 (configuration not stated)
CNC1CC(N)[C@H](O)[C@@H](O[C@@H]2OC(CO)C3OC4(OC(C(N)CO)C(O)C(O)C4O)O[C@@H]3[C@H]2O)C1O (some centres not stated)
CCCC(=O)O[C@]1(C(=O)CO)CCC2[C@@H]3CCC4=CC(=O)CC[C@]4(C)C3C(O)C[C@]21C (some centres not stated)
CC(=O)[C@]1(O)CCC2C3C=C(Cl)C4=CC(=O)C5CC5[C@@]4(C)C3CC[C@]21C (some centres not stated)
CC(=O)N[C@@H]1C(O)OC(CO)C(O)C1O (some centres not stated)
C/C1=C2N=C(/C=C3N=C(/C(C)=C4\[N-]C(C)(C5N=C1C(C)(CCC(=O)NCC(C)OP(=O)([O-])O[C@H]1C(O)C(n6cnc7cc(C)c(C)cc76)O[C@@H]1CO)C5CC(N)=O)C(C)(CC(N)=O)C4CCC(N)=O)C(C)(CC(N)=O)C\3CCC(N)=O)C(C)(C)C/2CCC(N)=O.[CH2-]C1OC(n2cnc3c(N)ncnc32)C(O)C1O.[Co] (some centres not stated)
O=C1OC(CO)C(O)C(O)C1O (configuration not stated)
CNC1C(OC2C(O[C@@H]3C(O)C(O)[C@@H](N=C(N)N)C(O)C3N=C(N)N)OC(C)[C@@]2(O)CO)OC(CO)C(O)C1O (some centres not stated)
Nc1nc2ncc(CNc3ccc(C(=O)NC(CCC(=O)O)C(=O)O)cc3)nc2c(=O)[nH]1 (configuration not stated)

Potency, active:
NC(C(=O)O)[C@@H]1CC(Cl)=NO1 (some centres not stated) 2820 nM
COC1C=CO[C@@]2(C)Oc3c(C)c(O)c4c(O)c(c5c(nc6cc(C)ccn65)c4c3C2=O)NC(=O)/C(C)=C\C=CC(C)C(O)[C@@H](C)C(O)C(C)[C@@H](OC(C)=O)C1C (some centres not stated) 10000 nM
CO[C@]12C(COC(N)=O)C3=C(C(=O)C(C)=C(N)C3=O)N1CC1NC12 (some centres not stated) 631 nM
COC1C=CO[C@@]2(C)Oc3c(C)c(O)c4c(O)c(c(C=NN5CCN(C)CC5)c(O)c4c3C2=O)NC(=O)/C(C)=C\C=CC(C)C(O)[C@@H](C)C(O)C(C)[C@H](OC(C)=O)C1C (some centres not stated) 3550 nM
COc1cc(C2c3cc4c(cc3C(O[C@@H]3OC5COC(c6cccs6)OC5C(O)C3O)C3COC(=O)C23)OCO4)cc(OC)c1O (some centres not stated) 2000 nM

Tested on: CP247
Assay: as above
Settings: P. falciparum in erythrocytes, SYBR Green DNA, 72 h; series mostly up to 12.8 µM
Summary of the method: as §1

Potency, inactive:
CN(C)CCCOC1C(C(O)CO)OC2OC(C)(C)O[C@@H]21 (some centres not stated)
CCC(C)C(=O)OC1CCC=C2C=CC(C)C(CCC3CC(O)CC(=O)O3)[C@@H]21 (some centres not stated)
CC(=O)OC1CCC2C3CCc4cc(O)ccc4C3CCC12C (configuration not stated)
CC[C@@]12CCCN3CCc4c(n(c5ccccc45)[C@](O)(C(=O)OC)C1)C32 (some centres not stated)
CN1CC(=O)N=C1N
OCC1OC([S-])[C@H](O)C(O)C1O.[Au+] (some centres not stated)
CC(C)C1CCC(C(=O)NC(Cc2ccccc2)C(=O)O)CC1 (configuration not stated)
CCC(CCC(C)C1CCC2C3CC=C4CC(O)CC[C@@]4(C)C3CC[C@@]12C)C(C)C (some centres not stated)
C[C@]12CCC(=O)C=C1CCC1C2C(=O)C[C@]2(C)C1CC[C@]2(O)C(=O)CO (some centres not stated)
OCC1O[C@H](OC2C(CO)O[C@@](O)(CO)C2O)C(O)C(O)C1O (some centres not stated)
CC1(C)OC2CO[C@]3(COS(N)(=O)=O)OC(C)(C)OC3C2O1 (some centres not stated)
CC1(C)OC2CC(=O)OC[C@@]23C1CC(=O)[C@]1(C)C3CC[C@@]2(C)C(c3ccoc3)OC(=O)C3O[C@@]321 (some centres not stated)
CCOC(=O)C1=CC(OC(CC)CC)C(NC(C)=O)C(N)C1 (configuration not stated)
COC(=O)C(Cc1ccccc1)NC(=O)C(N)CC(=O)O (stereo not drawn) (H-Asp-Phe-OMe; configuration not given here)
C[C@]12C=CC(=O)C=C1CCC1C2C(O)C[C@]2(C)C1CC[C@]2(O)C(=O)CO (some centres not stated)
CC1(C)S[C@H]2C(NC(=O)[C@@H](N)c3ccc(O)cc3)C(=O)N2[C@@H]1C(=O)O (some centres not stated)
CC(C)=CCC[C@](C)(O)C1CC=C(C)CC1 (some centres not stated)
C[C@]1(c2ccccc2)OC(C(=O)O)=CC1=O
CC(=O)N[C@H](CC(C)C)C(=O)O
COc1ccc2cc(C(C)CO)ccc2c1 (configuration not stated)
CC1CCC(C(C)C)C(=O)C1 (configuration not stated)
CNC1CC(N)[C@H](O)[C@@H](O[C@@H]2OC(CO)C3OC4(OC(C(N)CO)C(O)C(O)C4O)O[C@@H]3[C@H]2O)C1O (some centres not stated)
CCCC(=O)O[C@]1(C(=O)CO)CCC2[C@@H]3CCC4=CC(=O)CC[C@]4(C)C3C(O)C[C@]21C (some centres not stated)
CC(=O)N[C@@H]1C(O)OC(CO)C(O)C1O (some centres not stated)
C/C1=C2N=C(/C=C3N=C(/C(C)=C4\[N-]C(C)(C5N=C1C(C)(CCC(=O)NCC(C)OP(=O)([O-])O[C@H]1C(O)C(n6cnc7cc(C)c(C)cc76)O[C@@H]1CO)C5CC(N)=O)C(C)(CC(N)=O)C4CCC(N)=O)C(C)(CC(N)=O)C\3CCC(N)=O)C(C)(C)C/2CCC(N)=O.[CH2-]C1OC(n2cnc3c(N)ncnc32)C(O)C1O.[Co] (some centres not stated)
O=C1OC(CO)C(O)C(O)C1O (configuration not stated)
CNC1C(OC2C(O[C@@H]3C(O)C(O)[C@@H](N=C(N)N)C(O)C3N=C(N)N)OC(C)[C@@]2(O)CO)OC(CO)C(O)C1O (some centres not stated)
Nc1nc2ncc(CNc3ccc(C(=O)NC(CCC(=O)O)C(=O)O)cc3)nc2c(=O)[nH]1 (configuration not stated)

Potency, active:
NC(C(=O)O)[C@@H]1CC(Cl)=NO1 (some centres not stated) 3160 nM
COC1C=CO[C@@]2(C)Oc3c(C)c(O)c4c(O)c(c5c(nc6cc(C)ccn65)c4c3C2=O)NC(=O)/C(C)=C\C=CC(C)C(O)[C@@H](C)C(O)C(C)[C@@H](OC(C)=O)C1C (some centres not stated) 8910 nM
CO[C@]12C(COC(N)=O)C3=C(C(=O)C(C)=C(N)C3=O)N1CC1NC12 (some centres not stated) 1410 nM
COC1C=CO[C@@]2(C)Oc3c(C)c(O)c4c(O)c(c(C=NN5CCN(C)CC5)c(O)c4c3C2=O)NC(=O)/C(C)=C\C=CC(C)C(O)[C@@H](C)C(O)C(C)[C@H](OC(C)=O)C1C (some centres not stated) 3980 nM
COc1cc(C2c3cc4c(cc3C(O[C@@H]3OC5COC(c6cccs6)OC5C(O)C3O)C3COC(=O)C23)OCO4)cc(OC)c1O (some centres not stated) 2240 nM
